Data: paper PMC9911399, “Two distinct binding modes provide the RNA-binding protein RbFox with extraordinary sequence specificity”
Residue numbers refer to the chain shown, from its start. In all, about 16,000 sequences were measured (“ka relative to ugcaugu”: median about 0.0091, highest 2% from about 0.032 on). This is one part of a sample in which the highest values are shown more often than they occur.

T1: RBFOX1 RRM (Homo sapiens, UniProt Q9NWB1 109-208)
T1 sequence: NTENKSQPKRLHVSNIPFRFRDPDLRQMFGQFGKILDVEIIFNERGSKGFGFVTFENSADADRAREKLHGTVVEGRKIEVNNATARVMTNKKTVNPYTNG

B1: AUCUUGC (DNA:RNA)
RNA: GGGAGACCGGAAUUCAGAUUGUCCAUCUUGCUUAAAUCCCGUCGUAGCCACCA
DNA 1: CAATCTGAATTCCGGTCTCCC
DNA 2: TGGTGGCTACGACGGGATT
B2: AUGACCA (DNA:RNA)
RNA: B1 RNA with C27G, U28A, U29C, G30C, C31A
DNA 1: CAATCTGAATTCCGGTCTCCC
DNA 2: TGGTGGCTACGACGGGATT
B3: CUAAUUG (DNA:RNA)
RNA: B1 RNA with A25C, C27A, U28A, G30U, C31G
DNA 1: CAATCTGAATTCCGGTCTCCC
DNA 2: TGGTGGCTACGACGGGATT
B4: GGCCUGU (DNA:RNA)
RNA: B1 RNA with A25G, U26G, U28C, C31U
DNA 1: CAATCTGAATTCCGGTCTCCC
DNA 2: TGGTGGCTACGACGGGATT
B5: GAUUAGC (DNA:RNA)
RNA: B1 RNA with A25G, U26A, C27U, U29A
DNA 1: CAATCTGAATTCCGGTCTCCC
DNA 2: TGGTGGCTACGACGGGATT
B6: UGCAACU (DNA:RNA)
RNA: B1 RNA with A25U, U26G, U28A, U29A, G30C, C31U
DNA 1: CAATCTGAATTCCGGTCTCCC
DNA 2: TGGTGGCTACGACGGGATT
B7: GGGCCGG (DNA:RNA)
RNA: B1 RNA with A25G, U26G, C27G, U28C, U29C, C31G
DNA 1: CAATCTGAATTCCGGTCTCCC
DNA 2: TGGTGGCTACGACGGGATT
B8: CCUGUGC (DNA:RNA)
RNA: B1 RNA with A25C, U26C, C27U, U28G
DNA 1: CAATCTGAATTCCGGTCTCCC
DNA 2: TGGTGGCTACGACGGGATT
B9: CUGUUGU (DNA:RNA)
RNA: B1 RNA with A25C, C27G, C31U
DNA 1: CAATCTGAATTCCGGTCTCCC
DNA 2: TGGTGGCTACGACGGGATT
B10: CGUUUGC (DNA:RNA)
RNA: B1 RNA with A25C, U26G, C27U
DNA 1: CAATCTGAATTCCGGTCTCCC
DNA 2: TGGTGGCTACGACGGGATT
B11: UGUGUGC (DNA:RNA)
RNA: B1 RNA with A25U, U26G, C27U, U28G
DNA 1: CAATCTGAATTCCGGTCTCCC
DNA 2: TGGTGGCTACGACGGGATT
B12: CGUGUGC (DNA:RNA)
RNA: B1 RNA with A25C, U26G, C27U, U28G
DNA 1: CAATCTGAATTCCGGTCTCCC
DNA 2: TGGTGGCTACGACGGGATT
B13: CGUCCUG (DNA:RNA)
RNA: GGGAGACCGGAAUUCAGAUUGUCCCGUCCUGUUAAAUCCCGUCGUAGCCACCA
DNA 1: CAATCTGAATTCCGGTCTCCC
DNA 2: TGGTGGCTACGACGGGATT
B14: UGUUUUG (DNA:RNA)
RNA: B13 RNA with C25U, C28U, C29U
DNA 1: CAATCTGAATTCCGGTCTCCC
DNA 2: TGGTGGCTACGACGGGATT
B15: CUGUCGU (DNA:RNA)
RNA: B1 RNA with A25C, C27G, U29C, C31U
DNA 1: CAATCTGAATTCCGGTCTCCC
DNA 2: TGGTGGCTACGACGGGATT
B16: UGUUCUG (DNA:RNA)
RNA: B13 RNA with C25U, C28U
DNA 1: CAATCTGAATTCCGGTCTCCC
DNA 2: TGGTGGCTACGACGGGATT
B17: UGUUUGC (DNA:RNA)
RNA: B1 RNA with A25U, U26G, C27U
DNA 1: CAATCTGAATTCCGGTCTCCC
DNA 2: TGGTGGCTACGACGGGATT
B18: CUGUUUG (DNA:RNA)
RNA: B1 RNA with A25C, C27G, G30U, C31G
DNA 1: CAATCTGAATTCCGGTCTCCC
DNA 2: TGGTGGCTACGACGGGATT
B19: CGUUCUG (DNA:RNA)
RNA: B13 RNA with C28U
DNA 1: CAATCTGAATTCCGGTCTCCC
DNA 2: TGGTGGCTACGACGGGATT
B20: AGCAGGG (DNA:RNA)
RNA: B1 RNA with U26G, U28A, U29G, C31G
DNA 1: CAATCTGAATTCCGGTCTCCC
DNA 2: TGGTGGCTACGACGGGATT

The binders below were run against T1, RBFOX1 RRM (assay: EMSA; HiTS-Eq, 1 nM pool, 10 min; buffer printed only for the single-RNA assays: 10 mM Tris pH 7.5, 150 mM NaCl, 3.4 mM EDTA, 0.001% NP-40, 30 C). Conditions: tags: His6 N-terminal (pET28a); label: 5' 32P.
Summary of the method: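 A pool of RNA with 7 randomized nucleotides, 5′-radiolabelled and with DNA-annealed flanks, was equilibrated at 1 nM for 10 min in 50 µL with purified RbFox RRM, wild type or mutant, across increasing protein concentrations. Free RNA was separated by 8% native PAGE, excised, reverse-transcribed, barcoded by PCR and sequenced. Relative association constants were obtained from read-count changes of each RNA species versus the control reaction and normalised to the cognate motif.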

Row | Binder | binding signal
1 | B1 | 0.0138 KA relative to UGCAUGU
2 | B2 | 0.00337 KA relative to UGCAUGU
3 | B3 | 0.013 KA relative to UGCAUGU
4 | B4 | 0.0238 KA relative to UGCAUGU
5 | B5 | 0.0124 KA relative to UGCAUGU
6 | B6 | 0.0132 KA relative to UGCAUGU
7 | B7 | 0.0124 KA relative to UGCAUGU
8 | B8 | 0.0232 KA relative to UGCAUGU
9 | B9 | 0.0226 KA relative to UGCAUGU
10 | B10 | 0.019 KA relative to UGCAUGU
11 | B11 | 0.0333 KA relative to UGCAUGU
12 | B12 | 0.0146 KA relative to UGCAUGU
13 | B13 | 0.0127 KA relative to UGCAUGU
14 | B14 | 0.0286 KA relative to UGCAUGU
15 | B15 | 0.0193 KA relative to UGCAUGU
16 | B16 | 0.0328 KA relative to UGCAUGU
17 | B17 | 0.0351 KA relative to UGCAUGU
18 | B18 | 0.0332 KA relative to UGCAUGU
19 | B19 | 0.0207 KA relative to UGCAUGU
20 | B20 | 0.0126 KA relative to UGCAUGU
